D1 antag: Antagonist of Human D 1 Dopamine Receptor: qHTS | D(1A) dopamine receptor (Homo sapiens), P21728 | HEK293 TREx D1 cells, calcium flux, dopamine EC80; active compounds read low | activity change, negative = inhibition, % at 10 µM | 360,000 compounds, 3.2% hits | AID 504652, 2011; in the data active means activity change below about -30%; further: on the % scale 0 is the no-effect control and ±100 the full control effect
Target sequence (P21728 whole entry, looked up): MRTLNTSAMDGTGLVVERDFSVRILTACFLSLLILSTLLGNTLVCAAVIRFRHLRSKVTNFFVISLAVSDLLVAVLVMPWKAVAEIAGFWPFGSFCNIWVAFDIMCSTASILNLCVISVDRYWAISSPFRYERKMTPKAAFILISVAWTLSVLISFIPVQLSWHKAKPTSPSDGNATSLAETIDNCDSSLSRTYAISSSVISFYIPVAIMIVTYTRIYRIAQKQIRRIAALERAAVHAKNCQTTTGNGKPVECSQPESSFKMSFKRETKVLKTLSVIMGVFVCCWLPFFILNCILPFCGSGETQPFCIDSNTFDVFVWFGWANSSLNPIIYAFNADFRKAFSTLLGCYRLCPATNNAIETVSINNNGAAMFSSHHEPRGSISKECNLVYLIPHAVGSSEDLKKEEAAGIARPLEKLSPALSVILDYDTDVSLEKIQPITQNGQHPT
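Compound effects on dopamine-evoked calcium signalling were measured in tetracycline-induced HEK293 Trex D1 cells. Dopamine at EC80 followed a 180 s compound pre-read, and fluorescence was tracked kinetically for 180 s more.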
TRHR PAM: qHTS for Small Molecule Agonists and Allosteric Enhancers of Human TRH Receptor: Primary Screen for Enhancers; Thyrotropin-releasing hormone receptor (Homo sapiens), P34981; TRHR cells, fluo-8 calcium fluorescence, EC20 TRH enhancement; enhancement, % at 2 µM; 360,000 compounds, 0.66% hits; in the data active means enhancement above about 30%; further: 0% is about no effect
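Enhancer read-out: after compound pinning and an initial kinetic agonist-mode read, an EC20 of TRH (10 nM final) was injected and fluo-8 calcium signal (Ex 480/Em 530) followed at 1 s/cycle for 100 cycles in TRHR-expressing cells.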
D1 agonist: Allosteric Agonists of the Human D1 Dopamine Receptor: qHTS | D(1A) dopamine receptor (Homo sapiens), P21728 | HEK293 T-REx D1 cells, calcium flux, agonist mode | activation, % at 2 µM | 360,000 compounds, 1% hits; further: 0% is about no effect
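Inducible HEK293 T-REx D1 cells, force-coupled to calcium signalling, were plated at 4000 cells/well with tetracycline and held overnight at 30 C. After no-wash calcium dye loading, compound-evoked calcium rise over 180 s flagged agonists.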
TRHR agonist: qHTS for Small Molecule Agonists and Allosteric Enhancers of Human TRH Receptor: Primary Screen for Agonists; 360,000 compounds, 0.18% hits; TRHR cells, calcium flux fluo-8, FDSS agonist mode; activation, % at 2 µM; further: 0% is about no effect
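TRHR-expressing cells loaded with fluo-8 calcium dye; 23 nL library compound pin-transferred, kinetic FDSS fluorescence (Ex 480/Em 530) recorded about 180 s for agonist-induced calcium release, before a 10 nM TRH EC20 addition for potentiator mode.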
D1 PAM: Potentiators of Human D1 Dopamine Receptor: qHTS; 360,000 compounds, 0.036% hits; AID 504651, 2011; potentiation, % at 10 µM; HEK293 TREx D1 cells, calcium flux, dopamine EC20 potentiation; D(1A) dopamine receptor (Homo sapiens), P21728; in the data active means potentiation above about 30%; further: 0% is about no effect
* marks the source's active call; other numbers are inactive results. Rows were chosen to be rich in hits. Some 4.6% of all compounds tested hit in one or more screens of this group. Unless noted, no stated cut-off is given here; in the data, active means activation above about 30%; inactive means the rest.

SMILES | D1 antag | TRHR PAM | D1 agonist | TRHR agonist | D1 PAM
COc1ccc(C(=O)CSc2nnc(-c3cc(C)on3)o2)cc1 | -10.6 | -1.8 | 3.1 | -0.2 | -1.2
CCOC(=O)C1=C(COC(=O)/C=C/c2ccc(OC)c(OC)c2)NC(=O)NC1C (stereo unspecified) | 3.2 | -1.5 | 2.4 | -0.8 | 1.9
Nc1nonc1-n1nnc(C(=O)N/N=C/c2cccs2)c1-c1ccc2c(c1)OCO2 | 25.3 | 14.2 | 102.1* | 6.2 | 4.7
COc1ccc(S(=O)(=O)N2CCCCC2C(=O)O)cc1OC (stereo unspecified) | -12.0 | 32.8* | 0.2 | 0.5 | -4.8
O=C(Nc1ccccc1N1CCOCC1)c1cc(Br)c(Br)s1 | -30.9* | -0.6 | 3.4 | 0.3 | 3.4
CCOC(=O)c1c(NC(=O)/C=C/c2ccccc2)sc2c1CCCC2 | 2.2 | 2.4 | -1.3 | -1.6 | 1.3
CCOC(=O)c1c(NC(=O)c2ccc(S(=O)(=O)N(CC(C)C)CC(C)C)cc2)sc2c1CCN(CC)C2 | -24.2 | -4.0 | 19.1 | 16.2 | -1.0
O=C(O)/C=C/c1cccnc1 | -80.0* | -1.3 | 1.0 | 0.9 | -3.7
CCOCCCNC(=O)C1CCN(Cc2ccc(OCc3ccccc3)c(OC)c2)CC1 | 4.4 | 12.0 | 5.0 | 0.1 | 1.5
CCC(Oc1ccccc1)C(=O)Nc1cc(-c2ccccc2OC)nn1-c1ccccc1 (stereo unspecified) | 0.1 | -2.8 | -0.7 | 0.5 | 4.4
Cc1cc(C)cc(Nc2cc(C(=O)NC3CCCCC3)c3ccccc3n2)c1 | 3.6 | 7.2 | -0.1 | -0.5 | -1.6
COc1cc(OC)c(C2CC(=O)N3CN(C)CSC3=C2C#N)cc1OC (stereo unspecified) | -38.3* | 1.3 | 2.1 | 0.4 | -7.2
CSC1=C(C#N)C(c2ccccc2Cl)C(C(=O)c2cccs2)C(O)(C(F)(F)F)N1 (stereo unspecified) | -31.0* | -0.3 | 0.9 | -0.1 | -7.7
COc1cccc(OC)c1C(=O)Nc1cc2c(cc1N1CCOCC1)n(C)c(=O)n2C | -4.3 | 8.4 | 2.8 | 0.3 | -2.2
Cc1nc2ccc(S(=O)(=O)NCC(=O)N3CCCCC3)cc2s1 | -0.6 | -0.5 | 1.2 | -0.3 | -2.9
CCOC(=O)c1cc(C)n(CC2CCC(C(=O)Nc3cc(OC)cc(OC)c3)CC2)c1C (stereo unspecified) | -4.6 | -0.8 | 2.6 | 0.9 | 1.5
Nc1c2c(nc3ccc(Br)cc13)N(C1CCCCC1)CC2 | -29.7 | 3.7 | 4.8 | 1.0 | -14.8
COc1ccc(-c2[nH]n(-c3ccc([N+](=O)[O-])cc3)c(=O)c2C=NCc2ccncc2)cc1 | -31.4* | 5.5 | 5.5 | -1.7 | -8.1
Brc1c(CSc2nc3ccccc3s2)nc2ncccn12 | 11.2 | 6.3 | 2.2 | 0.1 | -2.9
Cc1cc(C)c(NC(=O)CN2C(=O)c3cccnc3Oc3ccc(C)cc32)c(C)c1 | 23.7 | -2.9 | -1.1 | -0.8 | 7.5
O=C(NCc1cccc(Cl)c1)c1cc2c(s1)-c1ccccc1OC2 | -50.2* | 1.7 | 4.5 | 0.7 | -7.8
O=C(Nc1cccc(C(F)(F)F)c1)N1CCC(CN2CCCCCC2)CC1 | -5.2 | 11.5 | 0.1 | 0.4 | 2.4
CC(C)[C@H](NC(=O)C1CCN(S(=O)(=O)c2ccccc2)CC1)C(=O)NCc1ccncc1 | 28.0 | -2.6 | 0.8 | -0.1 | 13.8
O=C(NCCCN1CCN(c2ccccc2F)CC1)Nc1ccccc1[N+](=O)[O-] | -53.8* | 1.6 | 7.9 | -0.4 | -13.8
COc1nc(C)ccc1-c1noc(-c2cccs2)n1 | -34.6* | -8.2 | 2.2 | -1.0 | 2.8
SMILES | D1 antag | TRHR PAM | D1 agonist | TRHR agonist | D1 PAM
COc1ccccc1CNN | 12.0 | 33.1* | 1.5 | 0.0 | 0.5
COc1ccc(C(=O)Nc2ccc(F)cc2F)cc1OC | 1.9 | -2.6 | 0.0 | 0.3 | -6.5
O=C(C1CCCCN1S(=O)(=O)c1ccccc1)N1CCN(C(c2ccccc2)c2ccccc2)CC1 (stereo unspecified) | -30.5* | -1.6 | 7.9 | -0.4 | 1.7
CC1(C)CC(C(N)=S)CCO1 (stereo unspecified) | -37.0* | 7.0 | 1.5 | -0.1 | -6.8
COc1ccc2oc(-c3ccc(C)c(NC(=O)c4ccc5c(c4)OCCO5)c3)nc2c1 | 3.5 | -0.3 | -0.1 | 0.0 | -2.8
OCC[C@@H]1C[C@H](O)[C@@H](O)[C@@]2(Cc3ccccc3CO2)O1 | -68.9* | 24.8 | 0.1 | 1.4 | -0.1
CCOC(=O)C(Oc1ccc2c(-c3ccccc3)cc(=O)oc2c1)c1ccccc1 (stereo unspecified) | -31.0* | -5.5 | 5.3 | 0.2 | -6.5
OC(COc1ccc2cc(Br)ccc2c1)CN1CCN(c2ccccn2)CC1 (stereo unspecified) | -6.4 | 19.0 | -0.9 | -0.1 | 15.6
COc1ccc(C(=O)CSc2nnc(Cn3cnc4ccccc43)o2)cc1 | -33.7* | 0.9 | 22.2 | -0.1 | -10.9
COc1cc(OC)c(NC(=O)CN2C(=O)CCn3nc(-c4cccn4C)cc32)cc1Cl | -19.2 | -1.0 | 1.2 | 0.3 | 0.6
Cn1c(=O)n(C)c2cc(N3CCOCC3)c(NC(=O)c3ccc(F)cc3)cc21 | 2.7 | 31.6* | 1.8 | 0.2 | 1.6
CCOC(=O)c1nc(-c2ccccc2)oc1N(C)C | -11.4 | 30.1* | 0.5 | -0.4 | -2.9
COc1ccc(CC(=O)N2CCc3c([nH]c4ccccc34)C2c2ccc(SC)cc2)cc1 (stereo unspecified) | -39.7* | 0.0 | 0.7 | 0.5 | -1.4
COc1ccc(CNC(=O)C/C(C)=N/NC(=O)c2cnccn2)cc1 | 7.8 | 0.2 | 34.7* | 2.8 | 8.8
Cc1ccc(Cl)cc1N1CCN(C(=O)c2c(C)oc3ncnc(N4CCCCC4)c23)CC1 | 10.8 | -13.2 | 1.6 | -0.7 | 9.2
CCOc1ccc(C2C(=O)N(C3CCCCC3)CC(=O)N2Cc2ccccc2OC)cc1OC (stereo unspecified) | 7.2 | 0.4 | -3.2 | -0.7 | 3.2
Cc1ccc(-n2cc(C(=O)Oc3ccc(F)cc3)c3ccccc3c2=O)cc1 | -1.6 | -4.2 | 1.9 | 0.7 | -2.7
COc1cccc(Cn2c(Oc3cc(C)cc(C)c3)nc3c2c(=O)n(C)c(=O)n3C)c1 | 6.1 | -0.7 | 1.5 | -1.1 | 0.6
CCn1cc(S(=O)(=O)c2ccc(C)cc2)c(=O)c2cc(F)c(N3CCCCCC3)cc21 | -7.7 | 16.4 | 3.3 | -0.6 | -0.1
Cc1ccc(CN2COc3ccc4c(-c5ccccc5)cc(=O)oc4c3C2)cc1 | -17.3 | 55.3* | 10.6 | 0.6 | -2.4
O=C(Nc1cccc(Cl)c1)N(CCN1CCOCC1)Cc1cccc(Cl)c1 | -37.9* | -1.0 | 48.1* | -0.2 | -13.4

Screening data (PubChem BioAssay)
